MITF inh: inhibitors of MITF, primary screen, MITF inhibitor project, cell-based, luminescence | 37,000 compounds, 0.28% hits | inhibition, % (no concentration beside the values) | TRPM1 promoter luciferase, 24 h | AID 2240, 2010; in the data active = inhibition above about 85%; inconclusive = no clear call, values can overlap the other calls; inactive = below about 68%;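 also: human melanocyte line stably carrying TRPM1 promoter luciferase reporter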
PD-1 reverse act: activators reversing PD-1 mediated T-cell inhibition, primary screen, luminescence, primary human CD4 T cells, PD-L1 beads; CellTiter-Glo 96 h; activation, % (concentration not given with the values); 29,000 tested, under 10 active; AID 2316, 2010; call rule not given here;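 also: 0% = median vehicle wells and 100% = positive control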
NOMO-1 viab: NOMO-1 AML cell viability reduction, primary screen, STK33 inhibitor project, CellTiter-Glo luminescence | NOMO-1 AML viability, 72 h | inhibition, % (test concentration not listed) | 37,000 compounds, 7.5% hits | AID 2330, 2010; in the data active = inhibition above about 80%; inconclusive = no clear call, values can overlap the other calls
ROS inducer: ROS inducers in U2OS cancer cells, primary screen, cell-based, H2DCF-DA fluorescence; U2OS ROS induction; ROS induction (% of piperlongumine), % at 10 µM; 46,000 compounds, 2% hits; in the data active = ROS induction above about 79%, passing the limit was not always enough; inconclusive = no clear call, values can overlap the other calls;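 also: 0% = DMSO vehicle median and 100% = reference compound median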
YB-1 expr inh: inhibitors of YB-1 gene expression, primary screen, cell-based, fluorescence; U2OS, qRT-PCR YB-1 vs CDIP delta delta Cp, 16 h; active compounds read high; zero = DMSO, each unit about twofold; delta delta Cp (YB-1 minus CDIP) (no concentration beside the values); 30,000 compounds, 0.37% hits;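 active = delta delta Cp rounded down to an integer at or above 3, about 3 SD of DMSO wells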;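 also: higher means less YB-1 transcript or more CDIP transcript relative to DMSO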
Active calls of the source: *; ? = inconclusive; / = no result shown. Many of the other results were omitted from the sample, so hits are more common in it than they were.

SMILES	MITF inh	PD-1 reverse act	NOMO-1 viab	ROS inducer	YB-1 expr inh
O=C(CSCn1nnc2c(=O)[nH]c(Cc3ccc(F)cc3)nc21)Nc1ccc(F)cc1	/	/	/	-18.7	/
C[C@@H]1CN([C@H](C)CO)C(=O)c2cc(NS(=O)(=O)c3cccs3)ccc2O[C@@H]1CN(C)Cc1ccc(Oc2ccccc2)cc1	12.8	/	105.9*	22.2	-0.131
C=C(C)C(=O)O[C@@H]1C2=C(C)C(=O)OC2(O)CC23OC2CC[C@H](C)[C@@]13C (some centres not stated)	-0.9	0.4	23.5	5.9	0.833
C[C@@H]1CCCCO[C@@H](CN(C)Cc2ccccc2)[C@@H](C)CN([C@H](C)CO)C(=O)c2cc(NS(C)(=O)=O)ccc2O1	-7.1	0.6	20.4	13.0	0.293
Cc1nc(N=C(N)N)nc2ccccc12	21.0	-0.1	88.7*	21.0	0.16
O=C(CSC1CC(=O)N(c2ccccc2)C1=O)Nc1ccccc1F (configuration not stated)	-11.6	/	26.3	/	/
COC(=O)c1ccc(Cl)c(NC(=O)CN(c2cccc(Cl)c2)S(C)(=O)=O)c1	24.9	2.1	129.2*	0.5	/
NC(=O)COc1ccc(Br)cc1C1C2=C(CCCC2=O)NC2=C1C(=O)CCC2	22.4	0.7	17.6	71.1	/
C[C@H]1CN([C@@H](C)CO)C(=O)c2cccc(NC(=O)Nc3ccc(C(F)(F)F)cc3)c2O[C@@H]1CN(C)C(=O)Nc1ccc(C(F)(F)F)cc1	0.0	-3.3	88.2*	-6.0	0.347
COc1cccc2c1C(=O)c1c(O)c3c(c(O)c1C2=O)C[C@@](O)(C(C)=O)C[C@@H]3O[C@H]1C[C@H](N)[C@H](O)[C@H](C)O1	74.1	/	120.6*	141.4*	2.93
COc1cccc(/C=C2\CC(C)C/C(=C\c3ccccc3OC)C2=O)c1 (configuration not stated)	/	/	/	2.2	/
Cc1noc(C)c1S(=O)(=O)Nc1ccc2c(c1)CC(=O)N([C@H](C)CO)C[C@@H](C)[C@H](CN(C)Cc1ccc(-c3ccccc3)cc1)O2	-2.5	/	44.1	?	-0.154
COCCOC(=O)N1C(=O)[C@@]2(c3cc(C#CC4=CCCCC4)ccc31)[C@H](C(N)=O)[C@H]1C(=O)O[C@H](c3ccccc3)[C@H](c3ccccc3)N1[C@@H]2c1ccccc1OCCO	/	/	/	138.2*	-0.0333
O=C(O)CCS(=O)(=O)c1nc(-c2ccccc2)cc(C(F)(F)F)n1	-24.3	0.1	23.0	0.7	/
Cc1noc(C)c1NC(=O)Nc1ccc2c(c1)C(=O)N([C@@H](C)CO)C[C@H](C)[C@H](CN(C)C(=O)Nc1ccc(F)cc1)O2	-5.6	1.5	18.8	-6.3	0.0723
COc1ccc(OC)c(C2N=C(Nc3nc4ccccc4s3)NC3=C2C(=O)CC(C)(C)C3)c1 (configuration not stated)	48.1	/	115.2*	/	/
C[C@H](CO)N1C[C@H](C)[C@@H](CN(C)S(=O)(=O)c2ccc(Cl)cc2)Oc2c(NC(=O)c3cnccn3)cccc2C1=O	-9.5	-3.1	21.6	0.4	-1.21
C[C@H]1CN([C@@H](C)CO)C(=O)Cc2cc(NC(=O)CCN3CCOCC3)ccc2O[C@@H]1CN(C)Cc1ccc(Oc2ccccc2)cc1	-9.3	0.1	4.8	17.7	0.0359
Cc1ccc(S(=O)(=O)Nc2ccc3c(c2)CC(=O)N([C@H](C)CO)C[C@H](C)[C@H](CN(C)Cc2ccccc2)O3)cc1	-1.6	2.8	98.1*	-0.6	-0.233
CCOC(=O)c1nc2c(o1)NC(N)=C(C#N)C2c1ccc(Cl)cc1 (configuration not stated)	-1.7	0.2	95.4*	5.0	-0.107
COc1ccc(Nc2cc(C(F)(F)F)ccc2Cl)c(C(=O)O)c1	/	/	/	-3.0	/
O=C1NCN(c2ccccc2)C12CCN(CCCC(c1ccc(F)cc1)c1ccc(F)cc1)CC2	-1.8	/	113.6*	7.2	-0.449
COc1ccc(-c2nnc(Nc3cccc(C(F)(F)F)c3)c3ccccc23)cc1	52.2	-0.6	115.8*	23.0	-0.529
Cc1cccc(-n2c(SCC(=O)O)nnc2-c2cccs2)c1C	-3.3	-1.4	5.5	1.5	/
COC(=O)CSc1nnc(-c2cccs2)n1-c1ccc(Cl)cc1	-16.9	-0.5	101.0*	13.7	/
COc1ccc(NC(=O)Nc2ccc3c(c2)CC(=O)N([C@@H](C)CO)C[C@H](C)[C@H](CN(C)S(=O)(=O)c2ccc(Cl)cc2)O3)cc1	36.5	-0.2	112.5*	18.4	0.167
COc1ccc(CN(C)C[C@H]2Oc3ccc(NC(=O)Nc4ccc(C(F)(F)F)cc4)cc3CC(=O)N([C@@H](C)CO)C[C@H]2C)cc1	19.2	/	124.0*	0.8	-0.0695
COc1ccc(NC(=O)Nc2ccc3c(c2)CC(=O)N([C@@H](C)CO)C[C@H](C)[C@H](CN(C)Cc2ccc(C(F)(F)F)cc2)O3)cc1	6.1	/	34.7	5.4	0.17

Compound activity deposited in PubChem BioAssay by Broad Institute.
